Compound activity as filed in PubChem.
Compounds with a hit are over-represented: about 3.8% of the library has one in this group of screens.
esBAF inh: Bmi1 luciferase reporter increase in mESCs, primary screen, esBAF inhibitor project, mouse ES cells, Bmi1 luciferase knock-in, single point. 24 h; 100% = twice the neutral-well signal. reporter increase, % at 12.5 µM. 350,000 tested, 2% active. AID 602393, 2012; in the data active = activation above about 40%; inconclusive = no clear call, values can overlap the other calls;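 also: a rise in the Bmi1 reporter signal indicates esBAF inhibition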
HSF1 inhib: HSF1 inhibitors in luciferase reporter cells, primary screen, cell-based, NIH3T3, luminescence; 300,000 tested, 0.77% active; activity change, negative = inhibition, % at 7.5 µM (by protocol); NIH3T3-HGL HSE-luciferase, MG132-induced, luminescence 8 h; hits give low values; AID 2098, 2009;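 active = more than half of replicate wells show activity change below -50%, luminescence cut by over half; inconclusive = some wells, but at most half, below -50%; inactive = no replicate well below -50%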;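 also: luciferase reports HSF-1 transcriptional activity via heat shock element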
Wnt bcat act: Wnt/beta-catenin pathway activators, primary screen, cell-based, plate reader, single point; Wnt/beta-catenin reporter cell assay, activator; activation, % at 9.35 µM; 300,000 tested, 1.2% active; AID 743398, 2014; in the data active = activation above about 30%, passing the limit was not always enough; inconclusive = no clear call, values can overlap the other calls
MITF act: activators of MITF-driven TRPM1 promoter reporter, primary screen, cell-based, SK-MEL-5, luciferase, single point | activation, % at 12.5 µM | SK-MEL-5 TRPM1-promoter luciferase, 24 h; % of positive control, neutral wells = 0 | 300,000 tested, 0.75% active;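 active = mean activation of at least 80% with every replicate also reaching 80%; inconclusive = mean reaches 80% but some replicate falls short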
HSF1 activator: HSF-1 activators, primary screen, NIH3T3-HGL cells, MG132 stress, luminescence, single point; AID 504408, 2011; activation, % at 9 µM; NIH3T3-HGL HSF-1 luciferase reporter, 8 h; 100% = twice DMSO control signal; 300,000 tested, 1.7% active;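 active = mean replicate activation of at least 50% with a set share of replicates each reaching 50%; inconclusive = only one of those two conditions met; inactive = mean below 50% and too few replicates reaching it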
Numbers stand for hits; - = inactive; ? = inconclusive; . = no result given; ! = not confirmed by another sample.

SMILES	esBAF inh	HSF1 inhib	Wnt bcat act	MITF act	HSF1 activator
C[C@H](CO)N1C[C@H](C)[C@@H](CN(C)CC2CCOCC2)Oc2cc(C3=CCCC3)ccc2S1(=O)=O	-	.	.	.	.
Cc1ccc(OCc2cc(C(=O)N(C)Cc3cnn(C)c3)no2)cc1C	46	.	-	.	.
C[C@@H]1CN([C@@H](C)CO)C(=O)Cc2cc(NC(=O)c3ccncc3)ccc2O[C@H]1CN(C)Cc1ccncc1	-	.	.	.	.
O=C(Nc1ccc(F)cc1)c1ccccc1	81	-	-	104	65
Cc1ccccc1-c1nnc(SCc2ccccc2F)o1	?	-	.	.	74
O=C1C(c2cc(=O)c3ccccc3[nH]2)=C(O)c2ccccc21	-	-	?	-	65
Cc1ccc(-c2nc(-c3cccnc3)no2)c(C)c1	44	-	.	.	57
Cc1cccc(N2CCN(c3cccc(C)c3)C2c2cccnc2)c1	-	-	37	.	67
C/C=C/c1c(F)c(F)c(Oc2ccc(C(=O)O)cc2)c(F)c1F	-	-	-	-	125
Cc1ccc(-c2cc(-c3ccccc3Cl)[nH]n2)c(O)c1	52	-	-	-	-
O=C(Nc1ccccc1F)N[C@H]1CC[C@H](CCNS(=O)(=O)c2ccccc2)O[C@H]1CO	-	.	.	.	.
Cc1cccc(NC(=O)CSc2c3c(nc4ccccc24)CCC3)n1	.	-	.	-	-
COc1cc(C)ccc1OCc1cc(C(=O)N(Cc2nccn2C)C(C)C)no1	94.4	-	-	-	57.9
CCCc1nc2c3ccccc3ccn2c1Cc1ccccc1	51.6	.	33.5	.	.
COCC(=O)Nc1ccc2c(c1)C(=O)N(C)C[C@H](OC)[C@@H](C)CN(Cc1cccnc1)[C@H](C)CO2	-	.	.	.	.
O=C(Nc1cccc(Cl)c1)c1csc(COCCO)n1	47.3	.	-	.	.
O=C(Nc1ccc(F)cc1)c1cccc(C(=O)Nc2ccc(F)cc2)c1	-	-	-	-	-
CO[C@@H]1CN(C)C(=O)c2cc(NC(=O)C3CCC3)ccc2OC[C@@H](C)N(Cc2ccccn2)C[C@@H]1C	-	.	.	.	.
COc1cc(C)ccc1OCc1cc(C(=O)N2CCCCCC2)no1	-	-	-	-	-
COc1ccc2cc(C(=O)NCc3ccco3)c(=Nc3ccc(C(=O)O)cc3)oc2c1	-	-63	42	-	-
O=C(N[C@H]1CC[C@@H](CCn2cc(C3(O)CCCC3)nn2)O[C@H]1CO)C1CCOCC1	-	.	.	.	.
O=C(NNC(=O)c1ccccc1F)c1cccc(-n2cccc2)c1	45	-	-	-	-
CC1CCCN(C(=O)c2ccccc2OC2CCN(S(C)(=O)=O)CC2)C1 (stereo not given)	.	-	-	-	64.1
C[C@@H]1CCCCO[C@H](CN(C)S(C)(=O)=O)[C@@H](C)CN([C@@H](C)CO)C(=O)c2cc(NC(=O)c3ccccc3)ccc2O1	-	.	.	.	.
O=c1cc(-c2ccsc2)oc2ccc(-c3ccc4cc[nH]c4c3)cc12	59	.	-	115	.
SMILES	esBAF inh	HSF1 inhib	Wnt bcat act	MITF act	HSF1 activator
CC(C)C(=O)Nc1ccc2c(c1)C(=O)N(C)[C@H]1CC[C@@H](CC(=O)NCCCN(C)C)O[C@H]1CO2	-	.	.	.	.
COCC(=O)Nc1ccc2c(c1)OC[C@@H](C)N(CC1CC1)C[C@@H](C)[C@H](OC)CN(C)C2=O	-	.	.	.	.
C[C@H](CO)N1C[C@H](C)[C@@H](CN(C)S(=O)(=O)c2cccs2)Oc2c(NC(=O)Nc3ccc4c(c3)OCO4)cccc2C1=O	57!	.	-	-	.
CC(C)(C)C(=O)Nc1nc2cc3c(cc2s1)OCO3	-	-	42.5	?	-
Cc1cccc2c(=O)n3c(cc12)-c1[nH]c2ccccc2c1CC3	.	.	-	-	.
Cc1onc(-c2ccccc2)c1C(=O)Nc1sc2c(c1C#N)CCC2	-	-	.	-	-
O=C1CC(c2ccco2)Sc2nc3ccccc3n21 (stereo not given)	-	-	47	-	-
O=C1c2ccccc2NC(c2ccc(-c3cccs3)o2)N1O (stereo not given)	67	.	59	83	.
Cc1ccc(S(=O)(=O)N(C)C)cc1NC(=O)COC(=O)c1c(-c2ccccc2)noc1C	-	-	-	-	-
N#Cc1cccc(Cn2nnc(-c3ccccc3)n2)c1	-	-	-	-	-
NC(=O)c1ccsc1NC(=O)C1CCCN1S(=O)(=O)c1ccc(Cl)cc1 (stereo not given)	-	-	-	-	-
CO[C@H]1CN(C)C(=O)c2cc(NC(=O)C3CC3)ccc2OC[C@@H](C)N(Cc2cncnc2)C[C@H]1C	-	.	.	.	.
O=C(Nc1ccccc1Cl)O/N=C/c1ccc(F)cc1	.	.	-	-	.
N/C(=N\NC(=O)Nc1ccccc1)c1ccccn1	.	-	36	.	-
CSc1ccccc1OCc1cc(C(=O)N(C)Cc2ccc3nsnc3c2)no1	-	-	35	-	-
C(=N\Nc1nncc2ccccc12)/c1ccccc1	-	-	38	-	-
CC(=O)Nc1cc(NC(C)=O)c(N=Nc2ccccc2)cc1C	.	-	-	-	-
Cn1cccc1/C=C1\CCC/C(=C\c2cccn2C)C1=O	81	-	71	.	74
COc1cc(/C=C/C(=O)C2C(=O)C=C(C)OC2=O)cc(OC)c1O (stereo not given)	.	-	.	-	-
CCNc1ccc(S(=O)(=O)N(C)C)cc1NCC(=O)Nc1ccccc1Br	-	-	-	-	115.4
O=C(C[C@@H]1CC[C@@H](NC(=O)c2cccnc2)[C@@H](CO)O1)NCc1ccncn1	-	.	.	.	.
C[C@H]1CN([C@@H](C)CO)C(=O)c2cc(NS(=O)(=O)c3ccccc3)ccc2O[C@@H]1CN(C)Cc1ccc(C(=O)O)cc1	-	.	.	.	.
COC(=O)C1CCN(S(=O)(=O)c2c(C)n(C)c(=O)n(C)c2=O)CC1	-	-	48	-	-
N/C(=N/OC(=O)c1ccccc1Cl)c1ncc([N+](=O)[O-])s1	.	-	-	.	179
CCCc1cc(=O)oc2cc(OCc3ccc(C(=O)O)o3)ccc12	-	-	-	-	-
Cc1c(C(=O)Nc2cccnc2)oc2ccc(Br)cc12	60	-	-	.	-
COc1ccccc1S(=O)(=O)N[C@H]1CC[C@H](CC(=O)N2CCOCC2)O[C@@H]1CO	-	.	.	.	.
